# Records with an inconclusive call do not appear. Activity calls are given as the source filed them. The call rests on the fitted dose curve.
# Test: p53 small molecule agonists, cell-based qHTS assay with rat liver microsomes: qHTS cell viability counter screen (AID 1963580); further: nearly all actives have a fitted effect of over 45% in size
# Conditions: p53RE-bla HCT-116 + rat microsomes, ATP viability, 16 h; series mostly up to 66 µM; activity change, negative = cytotoxicity: at the top concentration
# Source text: National Center for Advancing Translational Sciences [NCATS]
# Division of Preclinical Innovation [DPI]
# U.S. Environmental Protection Agency [EPA]
# National Institutes of Environmental Health Sciences [NIEHS]
# National Toxicology Program [NTP]
# U.S. Food and Drug Administration [FDA]
# p53, a tumor suppressor protein, is activated following cellular insult, including DNA damage and other cellular stresses. The activation of p53 regulates cell fate by inducing DNA repair, cell cycle arrest, apoptosis, or cellular senescence. The activation of p53, therefore, is a good indicator of DNA damage and other cellular stresses. The CellSensor p53RE-bla HCT-116 cell line contains a stably integrated beta-lactamase reporter gene under control of the p53 response elements. The activation of the reporter gene under culture conditions can be detected by fluorescence intensity. This cell line was used to screen the Tox21 10K compound library in the condition of presence of rat liver microsomes and to identify agonists that activate the p53 signaling pathway after in vitro metabolic activation (Ooka et al., Archive of Toxicology 96:1975-1987, 2022). The cytotoxicity of the Tox21 compound library against the p53 RE-bla HCT-116 cell line was tested in parallel by measuring the intra cellular ATP content in the same wells.
# Tox21 Assay Protocol Summary:
# The p53RE-bla cells were dispensed at 4,000cells/3ul/well in 1536-well black-clear bottom plates. After the assay plates were incubated at 37 C, 5% CO2 incubator for 5 hours, 23 nL of compounds dissolved in DMSO, positive controls or DMSO only was transferred to the assay plate. Following compound addition, 3 uL of rat liver microsomes (Molecular Toxicology, Boone, NC) at final concentration of 0.5 mg/mL and 1uL of B-Nicotinamide adenine dinucleotide 2'-phosphate (NADPH) at final concentration of 0.5 mg/mL were transferred to the assay plate. The plates were incubated at 37 C for 16 hours. 1 uL of LiveBLAzer detection mixture was added to each well and the plates were incubated at room temperature in the dark for 2 h. Fluorescence intensity at 460 and 530 nm emission and 405 nm excitation were measured by an Envision plate reader. For cell viability readout that measures cytotoxicity, 4 ul/well of CellTiter-Glo reagent was added into the assay plates using a Flying Reagent Dispenser. After 30 min incubation at room temperature, the luminescence intensity in the plates was measured using a ViewLux plate reader.
# On the % scale 0 is the no-effect control and ±100 the full control effect.
row,Compound,"activity change, negative = cytotoxicity"
1,CC(C)(C)c1ccccc1,10.7% (inactive)
2,O=[N+]([O-])c1cc(Cl)c(Cl)c(Cl)c1Cl,-0.814% (inactive)
3,Cc1c(C(C)C)c(=O)n(-c2ccccc2)n1C,9.03% [at 30.3 µM] (inactive)
4,CCC(=O)O[C@]1(C(=O)CCl)[C@@H](C)C[C@H]2[C@@H]3CCC4=CC(=O)C=C[C@]4(C)[C@@]3(F)[C@@H](O)C[C@@]21C,0.469% [at 30.3 µM] (inactive)
5,CC(N)C12CC3CC(CC(C3)C1)C2 (stereo not given),1.32% [at 30.3 µM] (inactive)
6,CC(C)=CCC/C(C)=C/CC/C(C)=C/CCC(=O)OC/C=C(\C)CCC=C(C)C,-0.714% [at 30.3 µM] (inactive)
7,CC(C)(c1cc(Br)c(OCCO)c(Br)c1)c1cc(Br)c(OCCO)c(Br)c1,0.542% (inactive)
8,O[C@@H](COc1cccc2ncccc12)CN1CCN(C2c3ccccc3[C@@H]3[C@H](c4ccccc42)C3(F)F)CC1 (stereo not given in full),-6.46% [at 30.3 µM] (inactive)
9,O=C(OOC(=O)c1ccccc1)c1ccccc1,-4.55% [at 30.3 µM] (inactive)
10,CCN(CC)CCNC(=O)c1cc(Cl)c(N)cc1OC,8.04% [at 30.3 µM] (inactive)
11,C=C1CC[C@H]2O[C@]2(C)CC[C@@H]2[C@@H]1CC2(C)C,-1.72% (inactive)
12,CC(C(O)c1ccc(O)cc1)N1CCC(Cc2ccccc2)CC1 (stereo not given),-5.04% [at 30.3 µM] (inactive)
13,CC(C)(C)C(=O)O,4.89% (inactive)
14,CCN(CC)c1cccc(C)c1,11.8% (inactive)
15,CC(C)(C)NCC(O)COc1cccc2c1C[C@H](O)[C@H](O)C2 (stereo not given in full),2.08% [at 30.3 µM] (inactive)
16,CCCC(C)C,-0.481% (inactive)
17,CC(CC(C#N)(c1ccccc1)C(C)C)N(C)C (stereo not given),-0.496% [at 30.3 µM] (inactive)
18,CCCCS,-0.896% (inactive)
19,CC(CC1c2ccccc2CCc2ccccc21)CN(C)C (stereo not given),0.932% [at 30.3 µM] (inactive)
20,CCO[Si](CCCCl)(OCC)OCC,-1.41% (inactive)

row,Compound,"activity change, negative = cytotoxicity"
1,CCC(=O)O[C@]1(C(=O)SCF)[C@H](C)C[C@H]2[C@@H]3C[C@H](F)C4=CC(=O)C=C[C@]4(C)[C@@]3(F)[C@@H](O)C[C@@]21C,6.2% [at 30.3 µM] (inactive)
2,C=C/C(C)=C/C/C=C(\C)CCC=C(C)C,-2.35% (inactive)
3,O=C(O)c1cc(O)c2c(c1)C(=O)c1cccc(O)c1C2=O,-0.0867% (inactive)
4,CCc1ccc(C(=O)C(C)CN2CCCCC2)cc1 (stereo not given),-7.07% [at 30.3 µM] (inactive)
5,CC(C(=O)O)c1ccc(-c2ccccc2)c(F)c1 (stereo not given),26.6% (inactive)
6,N[C@H]1C(O)O[C@H](CO)[C@H](O)[C@@H]1O (stereo not given in full),-17.2% (inactive)
7,CC(=O)CC(=O)Nc1ccc(C)cc1C,-0.305% (inactive)
8,COc1cc(CNC(=O)CCCC/C=C/C(C)C)ccc1O,2.8% (inactive)
9,CCCCCCCCCCCCCCBr,5.57% (inactive)
10,O=C(OCC1(COC(=O)c2cccnc2)CCCC(COC(=O)c2cccnc2)(COC(=O)c2cccnc2)C1O)c1cccnc1,0.81% [at 30.3 µM] (inactive)
11,Oc1cccc2cc3cccc(O)c3c(O)c12,-9.81% (inactive)
12,CCCCOc1ccc(OCCCN2CCOCC2)cc1,1.52% [at 30.3 µM] (inactive)
13,O=C(c1ccccc1)c1ccc(Cl)cc1,-1.11% (inactive)
14,Cc1ccc2oc(CN(Cc3ccccc3)C(=O)Nc3c(F)cc(F)cc3F)c(-c3ccc(Cl)cc3)c2c1,-25.5% (inactive)
15,O=C(O)c1ccc(Cl)c(Cl)c1,7.28% (inactive)
16,CCOC(=O)CC1(C)OCC(C)O1 (stereo not given),0.479% (inactive)
17,C=CCSSCCC,-5.69% (inactive)
18,O=C(NCCCN1CCOCC1)c1ccc(Cl)cc1,-0.161% [at 30.3 µM] (inactive)
19,CCCCC(=O)OCC(=O)[C@H]1[C@H](C)C[C@H]2[C@@H]3C[C@H](F)C4=CC(=O)C=C[C@]4(C)[C@@]3(F)[C@@H](O)C[C@@]21C,1.92% [at 30.3 µM] (inactive)
20,C=CCNc1nc(NCC=C)nc(N2CCN(C(c3ccc(F)cc3)c3ccc(F)cc3)CC2)n1,-16.5% [at 30.3 µM] (inactive)

# From PubChem BioAssay (Tox21)
